From PubChem BioAssay AID1671202 (University of Kansas High Throughput Screening Laboratory, 2021)
“And” between values parts separate entries of the source, which are not always exact repeats. Identical values can stand only once. In all, about 190,000 compounds went through this assay and about 6,900 (3.6%) were called active. This is one part of a sample in which actives are shown more often than they occur. Unmarked numbers belong to inactive results. Cut-off read from the data, not from the text of the source: active = inhibition above about 50%; inactive = the rest.

Target: Huntingtin (Homo sapiens) (UniProt P42858)
Experiment: mutant huntingtin-calmodulin interaction inhibitors – biochemical, AlphaScreen, primary screen (AID 1671202);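 note: 0% = both proteins with DMSO and 100% = one protein alone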
Settings: AlphaScreen His-mHTT/GST-CaM binding, luminescence; at 15 µM, active compounds read high

Sequence of Huntingtin (Homo sapiens) (P42858 whole entry, looked up, stated change not applied): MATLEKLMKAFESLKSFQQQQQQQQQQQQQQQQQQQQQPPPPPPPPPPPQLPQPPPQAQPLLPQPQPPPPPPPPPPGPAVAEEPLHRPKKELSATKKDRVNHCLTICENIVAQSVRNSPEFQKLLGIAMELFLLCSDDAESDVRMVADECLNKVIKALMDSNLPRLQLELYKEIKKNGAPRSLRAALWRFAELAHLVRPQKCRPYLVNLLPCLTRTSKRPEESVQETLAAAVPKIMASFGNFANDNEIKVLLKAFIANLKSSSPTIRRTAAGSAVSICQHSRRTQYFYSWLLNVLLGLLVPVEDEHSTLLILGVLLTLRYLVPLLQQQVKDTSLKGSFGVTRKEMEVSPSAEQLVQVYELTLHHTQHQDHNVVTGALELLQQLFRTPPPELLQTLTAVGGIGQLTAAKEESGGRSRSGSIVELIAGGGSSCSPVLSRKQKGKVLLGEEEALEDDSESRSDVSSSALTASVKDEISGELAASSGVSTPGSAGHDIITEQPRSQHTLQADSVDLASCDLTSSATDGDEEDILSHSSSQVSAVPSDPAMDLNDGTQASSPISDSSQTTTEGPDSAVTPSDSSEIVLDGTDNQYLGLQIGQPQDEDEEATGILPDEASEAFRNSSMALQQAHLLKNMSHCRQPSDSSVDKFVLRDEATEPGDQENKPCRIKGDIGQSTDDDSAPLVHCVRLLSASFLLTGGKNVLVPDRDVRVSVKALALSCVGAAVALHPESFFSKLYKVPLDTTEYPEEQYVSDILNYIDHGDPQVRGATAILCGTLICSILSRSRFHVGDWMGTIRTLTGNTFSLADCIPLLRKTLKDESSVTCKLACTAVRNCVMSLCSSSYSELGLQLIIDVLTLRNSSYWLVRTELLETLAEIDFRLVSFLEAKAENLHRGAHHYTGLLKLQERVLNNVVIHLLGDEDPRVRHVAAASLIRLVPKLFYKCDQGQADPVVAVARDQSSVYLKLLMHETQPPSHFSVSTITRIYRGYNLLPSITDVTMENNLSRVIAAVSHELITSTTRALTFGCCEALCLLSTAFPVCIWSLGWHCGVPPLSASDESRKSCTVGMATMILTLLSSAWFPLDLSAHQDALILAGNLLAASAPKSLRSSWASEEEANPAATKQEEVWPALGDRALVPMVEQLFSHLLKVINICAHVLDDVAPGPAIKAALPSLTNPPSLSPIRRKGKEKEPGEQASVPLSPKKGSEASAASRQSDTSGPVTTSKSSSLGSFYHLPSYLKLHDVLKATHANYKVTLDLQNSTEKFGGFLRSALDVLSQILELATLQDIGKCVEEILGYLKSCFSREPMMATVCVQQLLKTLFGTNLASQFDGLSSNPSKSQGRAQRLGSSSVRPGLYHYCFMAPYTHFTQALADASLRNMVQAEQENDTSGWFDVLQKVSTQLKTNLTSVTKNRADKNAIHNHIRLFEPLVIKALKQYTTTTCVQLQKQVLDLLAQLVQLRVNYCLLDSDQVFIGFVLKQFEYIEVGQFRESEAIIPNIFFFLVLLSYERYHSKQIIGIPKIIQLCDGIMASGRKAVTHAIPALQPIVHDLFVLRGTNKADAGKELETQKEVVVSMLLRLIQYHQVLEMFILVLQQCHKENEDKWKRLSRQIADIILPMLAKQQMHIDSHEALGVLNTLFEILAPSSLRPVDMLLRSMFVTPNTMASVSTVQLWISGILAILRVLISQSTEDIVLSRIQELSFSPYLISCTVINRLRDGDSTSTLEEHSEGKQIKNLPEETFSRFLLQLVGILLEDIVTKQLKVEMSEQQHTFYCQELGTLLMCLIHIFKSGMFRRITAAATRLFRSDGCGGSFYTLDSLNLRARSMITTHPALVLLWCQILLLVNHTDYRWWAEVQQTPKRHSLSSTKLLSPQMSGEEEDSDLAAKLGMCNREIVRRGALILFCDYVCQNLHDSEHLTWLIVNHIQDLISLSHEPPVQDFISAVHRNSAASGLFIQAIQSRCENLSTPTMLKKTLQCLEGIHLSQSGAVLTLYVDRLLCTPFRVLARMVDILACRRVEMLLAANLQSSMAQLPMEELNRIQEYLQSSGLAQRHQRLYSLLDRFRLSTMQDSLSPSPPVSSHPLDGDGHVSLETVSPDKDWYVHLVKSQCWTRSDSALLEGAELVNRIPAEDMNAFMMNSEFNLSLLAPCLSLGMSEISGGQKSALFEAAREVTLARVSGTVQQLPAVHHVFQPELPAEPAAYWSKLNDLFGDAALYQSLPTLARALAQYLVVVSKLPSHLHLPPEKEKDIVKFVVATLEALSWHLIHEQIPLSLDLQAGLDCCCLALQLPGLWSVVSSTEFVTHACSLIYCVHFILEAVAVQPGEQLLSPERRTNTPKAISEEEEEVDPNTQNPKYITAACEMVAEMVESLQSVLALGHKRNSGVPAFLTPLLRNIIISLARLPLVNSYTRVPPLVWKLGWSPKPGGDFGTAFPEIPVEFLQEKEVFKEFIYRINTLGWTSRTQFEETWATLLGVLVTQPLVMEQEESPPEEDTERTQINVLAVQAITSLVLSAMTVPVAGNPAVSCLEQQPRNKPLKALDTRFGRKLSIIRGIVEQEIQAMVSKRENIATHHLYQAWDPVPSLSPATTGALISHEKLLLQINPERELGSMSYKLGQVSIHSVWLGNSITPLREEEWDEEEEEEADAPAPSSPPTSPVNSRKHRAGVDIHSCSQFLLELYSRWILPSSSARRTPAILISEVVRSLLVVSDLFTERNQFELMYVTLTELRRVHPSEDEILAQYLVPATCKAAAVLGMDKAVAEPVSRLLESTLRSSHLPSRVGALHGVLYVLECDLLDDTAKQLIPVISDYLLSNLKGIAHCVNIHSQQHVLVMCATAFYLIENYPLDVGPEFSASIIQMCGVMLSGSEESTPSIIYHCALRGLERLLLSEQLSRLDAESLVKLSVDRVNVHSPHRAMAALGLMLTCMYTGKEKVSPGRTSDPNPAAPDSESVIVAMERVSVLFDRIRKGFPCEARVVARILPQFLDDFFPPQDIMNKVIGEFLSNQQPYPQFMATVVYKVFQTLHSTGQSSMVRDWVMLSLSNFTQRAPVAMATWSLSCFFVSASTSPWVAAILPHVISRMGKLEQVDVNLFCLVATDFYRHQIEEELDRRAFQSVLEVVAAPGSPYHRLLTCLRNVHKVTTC

First: CCc1nn(-c2ccc(F)cc2)c(CC)c1C(=O)N1CCN(C)CC1
Second: CCN1CCN(C(=O)c2c(C(C)C)nn(-c3cccc(Cl)c3)c2C(C)C)CC1
The inhibition of the first is lower: 9.8% for the first, 32.9% for the second.

Compared with `CN(C)C(=O)CSc1nnc(N)s1`, `CCOc1ccc2nc(NC(=O)c3ccc(OC)cc3)sc2c1` is lower in inhibition: -4.07% for the first, -5% for the second.

First: Cc1ccc2c(c1)C(=O)NC1(CCN(C(=O)c3ccc(C(F)(F)F)cc3)CC1)N2C
Second: CCn1cc2c3c(cccc31)CN(C(=O)c1ccc(OC)cc1)CC2
The inhibition of the first is lower: 4.4% for the first, 44.1% for the second.

First: N#Cc1ccc(C(=O)N2CCCC(c3ccnc(Nc4ccccc4)n3)C2)cc1 (stereo not drawn)
Second: N#Cc1ccc(C(=O)N2CCCC(c3ccnc(Nc4cccc(F)c4)n3)C2)cc1 (stereo not drawn)
The inhibition of the first is lower: -5.02% for the first, 6.41% for the second.

Going from `O=C(c1ccccc1)N1CCCC(c2ccnc(Nc3ccccc3)n2)C1` (stereo not drawn) to `O=C(c1ccccc1F)N1CCCC(c2ccnc(-c3cccc(F)c3)n2)C1` (stereo not drawn), the inhibition falls from 43.6% to 1.2%.

First: COc1ccc(CCNC(=S)NC2Cc3ccccc3C2)cc1OC
Second: COc1cc(NC(=O)c2ccccc2OC)c(OC)cc1Cl
The inhibition of the first is lower: 6.9% for the first, 9% for the second.

Going from `Cc1onc(-c2ccccc2)c1C(=O)Nc1ccc(S(N)(=O)=O)cc1` to `O=C(Nc1ccc(Cl)cc1)c1ccc2nc3ccccc3nc2c1`, the inhibition rises from -0.8% to 13.5%.

Compared with `CN1CCN(c2cc(C(=O)O)c3cc(F)ccc3n2)CC1`, `Cc1cc(C)nc(NC(=O)c2cccc(F)c2)c1` is lower in inhibition: 3.5% for the first, -6.5% for the second.

Going from `N#Cc1ccc(Sc2nc3ccccc3o2)c([N+](=O)[O-])c1` to `O=C(NCCSc1c[nH]c2ccccc12)c1ccc(Cl)c([N+](=O)[O-])c1`, the inhibition rises from 12% to 37%.

Compared with `COc1ncccc1CNC(=O)c1cccs1`, `CC(NC(=O)COc1ncccn1)c1ccccc1` (stereo not drawn) is lower in inhibition: -2.2% for the first, -13.9% for the second.

Going from `O=C(Cc1ccccc1)Nc1ccc(F)c(Cl)c1` to `Cc1ccc(C)c(NC(=O)Cc2ccccc2)c1`, the inhibition rises from -11.1% to 0.9%.

Compared with `O=C(O)c1ccccc1C(=O)Nc1cccc2cccnc12`, `COc1cccc(C(=O)NC(c2cccc([N+](=O)[O-])c2)c2cc(Cl)c3cccnc3c2O)c1` (stereo not drawn) is higher in inhibition: 4% for the first, 19% for the second.

Going from `O=C(Cc1ccccc1)NC(Nc1ccccc1Cl)C(Cl)(Cl)Cl` (stereo not drawn) to `CC(C)c1ccc(OCC(=O)Nc2ccccc2[N+](=O)[O-])cc1`, the inhibition falls from 20% to 3.8%.

Compared with `COc1ccc(-n2c(-c3cccc([N+](=O)[O-])c3)cn3c4c(=O)n(C)c(=O)n(C)c4nc23)cc1`, `COc1ccc(-c2coc3c(C)c4oc(=O)c5ccccc5c4cc23)cc1F` is lower in inhibition: 4% for the first, 2% for the second.

Going from `CC(=O)c1ccc(NC(=O)CSc2ncc(-c3ccc(C)c(C)c3)o2)cc1` to `CC(=O)C1=C(C)NC(SCC(=O)c2ccccc2)=C(C#N)C1c1ccc(Br)cc1` (stereo not drawn), the inhibition falls from 2.5% to -23.7%.

Going from `CC(=O)N1CCc2cc(Br)cc(S(=O)(=O)NCCc3ccccc3)c21` to `Cc1cc(S(=O)(=O)NCc2cccnc2)c(Cl)cc1Cl`, the inhibition falls from 20% to -3.6%.

Going from `Cc1ccc(C)c(C(O)=C2C(=O)C(=O)N(CCCN3CCOCC3)C2c2ccncc2)c1` (stereo not drawn) to `Cc1ccc(S(=O)(=O)N2CCCC(C)(C(=O)NCc3ccccc3C)C2)cc1` (stereo not drawn), the inhibition rises from -2.8% to 13%.

Compared with `Clc1ccc(C2C=C(c3cccc(Br)c3)Nc3nnnn32)c(Cl)c1` (stereo not drawn), `N#CC1=C(N)Oc2n[nH]c(-c3ccccc3)c2C1c1ccc(F)c(Br)c1` (stereo not drawn) is higher in inhibition: -5% for the first, 20% for the second.

First: COc1ccc(C=C2Oc3cc(OC(=O)c4ccc5c(c4)OCO5)ccc3C2=O)c(OC)c1OC
Second: CCCn1cc2c3c(cccc31)CN(C(=O)Nc1cc(OC)c(OC)c(OC)c1)CC2
The inhibition of the first is higher: 3.6% for the first, 2.35% for the second.

Compared with `Cc1cc(-c2[nH]c3c(c2-c2cc(C)sc2C)c(=O)n(C)c(=O)n3C)c(C)s1`, `CCn1cc2c3c(cccc31)CN(C(=O)Nc1ccc(C)cc1C)CC2` is higher in inhibition: -3% for the first, 26.9% for the second.

First: Cc1cc(Cl)ccc1OCC(=O)NCCc1nc2ccccc2[nH]1
Second: Cc1cccc(NC(=O)c2cc(F)ccc2F)n1
The inhibition of the first is higher: 19% for the first, -3% for the second.

First: COc1cccc(NC(=O)C2(c3ccccc3)CCOCC2)c1
Second: Cc1ccc(CNC(=O)N2CCCC(C)(C(=O)NCc3ccccc3)C2)cc1 (stereo not drawn)
The inhibition of the first is higher: 1.7% for the first, 0.08% for the second.

Going from `Cc1cccc2nnc(N3CCC(C(=O)N4CCOCC4)CC3)n12` to `CC(C)Cn1cc2c3c(cccc31)CN(C(=O)Nc1ccc(F)cc1)CC2`, the inhibition falls from 1.65% to 0.25%.

Going from `CCN=C1SC(C(=O)Nc2ccc(Cl)cc2)CC(=O)N1CC` (stereo not drawn) to `CCN(CC)S(=O)(=O)N(CC(=O)NC(C)(C)C)Cc1ccc(F)cc1`, the inhibition falls from 7% to -4%.

For `Cc1c(C(=O)N2CCN(C)CC2)c(CC(C)C)nn1-c1ccc(Cl)c(Cl)c1`, the inhibition was 94.8% (active).
With `CN(C)c1ccc(C(=O)N2CCCC(c3ccnc(Nc4cccc(F)c4)n3)C2)cc1` (stereo not drawn) the inhibition was 80.1% (active).
For `COc1ccc(C(=O)N2CCCC(c3ccnc(Nc4ccccc4)n3)C2)cc1` (stereo not drawn), the inhibition was 69.4% (active).
`Cc1ccc(C(=O)NCCOc2cccc3cccnc23)cc1` was tested, and the inhibition was 9% and -2%.
`CC(=O)NC(c1ccccc1)c1ccc2cccnc2c1O` (stereo not drawn) was tested, and the inhibition was 100% (active).
For `CC(=O)NC(c1cccs1)c1cc(Cl)c2cccnc2c1O` (stereo not drawn), the inhibition was 70% (active) and 100% (active).
With `Cc1ccc(C(NC(=O)Cc2ccccc2)c2ccc3cccnc3c2O)cc1` (stereo not drawn) the inhibition was 100% (active).
In the case of `O=C(Cc1ccccc1)NC(c1ccc(Cl)cc1)c1ccc2cccnc2c1O` (stereo not drawn), the inhibition is reported as 99% (active).
`O=C(Nc1nncs1)c1ccc2nc(-c3ccco3)c(-c3ccco3)nc2c1` was tested, and the inhibition was 99.4% (active).
With `O=C(COc1ccc(Cl)cc1Cl)NCCSc1c[nH]c2ccccc12` the inhibition was 61% (active).
For `Cc1ccnc(NC(c2ccc(O)cc2)c2ccc3ccc(C)nc3c2O)c1` (stereo not drawn), the inhibition was 98% (active).
For `Cc1cccc(NC(c2cccc(F)c2)c2ccc3ccc(C)nc3c2O)n1` (stereo not drawn), the inhibition was 76% (active).
In the case of `Cc1ccc(CNC(=O)C2(C)CCCN(S(=O)(=O)c3cc(C)c(C)cc3C)C2)cc1` (stereo not drawn), the inhibition is reported as 52.3% (active).
`COc1ccc(OC)c(NC(=O)N2CCc3cn(CC(C)C)c4cccc(c34)C2)c1` was tested, and the inhibition was 69.3% (active).
In the case of `CCn1cc2c3c(cccc31)CN(C(=O)Nc1cc(C)ccc1OC)CC2`, the inhibition is reported as 60.9% (active).
